The supplement of paper PMC10849652
Of roughly 7,900 targets only a part is listed; those with a hit were picked by preference. About 0.6% of all pairs of compound and target were hits.

Compound: c1cn2cc(-c3ccc4cn[nH]c4c3)nc(Nc3ccc(N4CCOCC4)cc3)c2n1 [entospletinib]
Experiment: log2 fold change, soluble protein after heating vs DMSO (PISA); higher = thermal stabilisation; K562 cells, 10 uM, 30 min; active = over 0.2 and 3.5 SD of the protein, either way, in both replicates (recomputed)
Summary of the method: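 K562 cells at 2×10^6 cells/mL were treated for 30 min with 10 μM compound, and aliquots were heated for 3 min over 48°C-58°C before pooling. Extraction used PBS with 0.5% NP-40 at 4°C, and soluble protein was the supernatant after 21,000xg for 90 min, measured by TMTpro 16plex LC-MS/MS with channel sums equalised. Thermal stability values, relative to control samples and from duplicates, are log2 fold changes.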

UniProt O60911, sequence (O60911 whole entry, looked up): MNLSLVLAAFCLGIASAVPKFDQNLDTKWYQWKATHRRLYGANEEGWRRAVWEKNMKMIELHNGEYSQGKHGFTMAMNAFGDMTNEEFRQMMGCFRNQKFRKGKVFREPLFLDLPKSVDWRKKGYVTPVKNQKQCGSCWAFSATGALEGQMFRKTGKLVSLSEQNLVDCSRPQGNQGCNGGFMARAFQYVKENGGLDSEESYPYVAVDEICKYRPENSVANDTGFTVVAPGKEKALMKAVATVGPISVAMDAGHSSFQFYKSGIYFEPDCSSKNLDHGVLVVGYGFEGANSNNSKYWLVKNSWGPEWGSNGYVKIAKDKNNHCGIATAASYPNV
UniProt Q14203, sequence (Q14203 whole entry, looked up): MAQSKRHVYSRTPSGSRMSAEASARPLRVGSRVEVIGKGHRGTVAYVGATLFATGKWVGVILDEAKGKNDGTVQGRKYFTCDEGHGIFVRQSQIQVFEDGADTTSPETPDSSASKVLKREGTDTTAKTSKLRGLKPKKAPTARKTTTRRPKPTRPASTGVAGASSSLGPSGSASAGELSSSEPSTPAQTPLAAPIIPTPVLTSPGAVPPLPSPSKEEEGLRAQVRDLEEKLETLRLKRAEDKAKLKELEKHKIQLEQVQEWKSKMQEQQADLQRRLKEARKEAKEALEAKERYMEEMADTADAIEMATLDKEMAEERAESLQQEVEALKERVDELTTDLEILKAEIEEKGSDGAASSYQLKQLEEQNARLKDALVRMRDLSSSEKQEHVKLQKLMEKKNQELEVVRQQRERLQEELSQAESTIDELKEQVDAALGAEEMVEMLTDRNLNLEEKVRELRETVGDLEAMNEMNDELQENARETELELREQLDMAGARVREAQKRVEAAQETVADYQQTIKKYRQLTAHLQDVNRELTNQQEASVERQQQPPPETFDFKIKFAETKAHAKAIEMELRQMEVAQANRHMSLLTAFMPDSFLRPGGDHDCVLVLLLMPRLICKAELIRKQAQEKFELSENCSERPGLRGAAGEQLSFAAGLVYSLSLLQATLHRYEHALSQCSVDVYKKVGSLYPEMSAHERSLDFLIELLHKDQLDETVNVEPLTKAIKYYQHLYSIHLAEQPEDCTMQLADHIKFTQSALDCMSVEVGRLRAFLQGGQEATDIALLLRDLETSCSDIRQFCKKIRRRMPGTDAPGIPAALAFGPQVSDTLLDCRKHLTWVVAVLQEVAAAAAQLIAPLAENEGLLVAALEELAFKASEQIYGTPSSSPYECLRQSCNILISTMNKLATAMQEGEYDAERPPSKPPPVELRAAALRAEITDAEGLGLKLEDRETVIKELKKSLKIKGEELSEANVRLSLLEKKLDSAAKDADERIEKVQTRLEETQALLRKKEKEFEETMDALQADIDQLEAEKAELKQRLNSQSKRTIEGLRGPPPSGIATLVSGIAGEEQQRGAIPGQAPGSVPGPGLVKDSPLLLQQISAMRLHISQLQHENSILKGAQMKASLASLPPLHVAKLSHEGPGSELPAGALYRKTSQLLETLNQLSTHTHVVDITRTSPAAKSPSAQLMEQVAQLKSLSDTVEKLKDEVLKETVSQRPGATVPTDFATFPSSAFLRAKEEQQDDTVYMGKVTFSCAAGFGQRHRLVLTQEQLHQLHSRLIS
UniProt Q9H2P9, sequence (Q9H2P9 whole entry, looked up): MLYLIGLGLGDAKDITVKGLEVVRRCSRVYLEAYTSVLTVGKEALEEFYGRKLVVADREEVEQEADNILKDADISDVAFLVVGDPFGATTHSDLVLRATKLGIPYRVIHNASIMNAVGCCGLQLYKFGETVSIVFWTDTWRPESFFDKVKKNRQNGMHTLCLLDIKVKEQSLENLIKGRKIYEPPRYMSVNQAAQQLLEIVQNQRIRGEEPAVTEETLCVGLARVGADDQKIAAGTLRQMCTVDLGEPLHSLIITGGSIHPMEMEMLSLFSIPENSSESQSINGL
UniProt O75911, sequence (O75911 whole entry, looked up): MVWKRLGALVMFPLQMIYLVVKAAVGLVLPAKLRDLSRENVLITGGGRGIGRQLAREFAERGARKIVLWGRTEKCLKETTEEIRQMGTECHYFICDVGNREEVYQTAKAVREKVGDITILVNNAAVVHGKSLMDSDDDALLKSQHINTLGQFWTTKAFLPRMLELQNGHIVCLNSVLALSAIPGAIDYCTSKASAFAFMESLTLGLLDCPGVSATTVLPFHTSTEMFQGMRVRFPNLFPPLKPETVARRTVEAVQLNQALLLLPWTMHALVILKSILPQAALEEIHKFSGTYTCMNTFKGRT
UniProt Q9NV70, sequence (Q9NV70 whole entry, looked up): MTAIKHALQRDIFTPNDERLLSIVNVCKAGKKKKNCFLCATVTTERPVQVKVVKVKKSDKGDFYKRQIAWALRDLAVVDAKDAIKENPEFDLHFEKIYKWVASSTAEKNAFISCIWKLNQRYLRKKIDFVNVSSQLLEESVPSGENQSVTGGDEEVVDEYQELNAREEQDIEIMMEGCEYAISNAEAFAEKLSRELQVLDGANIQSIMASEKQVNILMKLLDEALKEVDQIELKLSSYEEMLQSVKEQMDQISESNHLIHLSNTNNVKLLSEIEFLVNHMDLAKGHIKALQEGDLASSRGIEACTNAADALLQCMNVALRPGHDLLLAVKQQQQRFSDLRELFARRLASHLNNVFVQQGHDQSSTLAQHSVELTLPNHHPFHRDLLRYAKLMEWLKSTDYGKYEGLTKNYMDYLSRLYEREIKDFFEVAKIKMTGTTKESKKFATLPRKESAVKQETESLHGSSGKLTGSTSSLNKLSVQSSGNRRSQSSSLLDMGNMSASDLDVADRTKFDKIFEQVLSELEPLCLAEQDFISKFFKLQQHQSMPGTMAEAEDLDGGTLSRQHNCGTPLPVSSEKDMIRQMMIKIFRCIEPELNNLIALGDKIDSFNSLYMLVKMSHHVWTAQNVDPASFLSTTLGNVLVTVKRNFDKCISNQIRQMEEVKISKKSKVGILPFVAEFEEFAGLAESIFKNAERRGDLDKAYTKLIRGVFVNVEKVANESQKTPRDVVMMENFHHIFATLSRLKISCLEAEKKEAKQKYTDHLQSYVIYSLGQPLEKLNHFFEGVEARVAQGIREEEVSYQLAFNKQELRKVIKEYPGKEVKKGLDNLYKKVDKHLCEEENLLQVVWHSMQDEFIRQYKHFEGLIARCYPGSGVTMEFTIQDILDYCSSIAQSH
UniProt Q9NYP7, sequence (Q9NYP7 whole entry, looked up): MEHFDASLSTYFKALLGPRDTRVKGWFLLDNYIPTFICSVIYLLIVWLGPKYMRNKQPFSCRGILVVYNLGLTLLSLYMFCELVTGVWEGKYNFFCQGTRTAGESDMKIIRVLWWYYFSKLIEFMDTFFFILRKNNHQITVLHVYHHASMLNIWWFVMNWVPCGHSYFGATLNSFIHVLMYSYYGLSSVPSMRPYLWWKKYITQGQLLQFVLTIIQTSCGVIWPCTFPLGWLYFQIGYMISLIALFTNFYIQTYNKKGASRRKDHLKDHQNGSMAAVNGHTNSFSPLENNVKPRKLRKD
UniProt Q86YN1, sequence (Q86YN1 whole entry, looked up): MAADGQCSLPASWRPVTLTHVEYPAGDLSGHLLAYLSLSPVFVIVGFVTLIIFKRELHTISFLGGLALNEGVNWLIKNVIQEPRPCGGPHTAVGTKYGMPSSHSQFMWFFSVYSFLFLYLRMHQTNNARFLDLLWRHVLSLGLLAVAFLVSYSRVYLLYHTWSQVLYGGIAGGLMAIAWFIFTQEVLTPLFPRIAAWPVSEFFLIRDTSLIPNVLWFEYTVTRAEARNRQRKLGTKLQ
UniProt Q9NVR5, sequence (Q9NVR5 whole entry, looked up): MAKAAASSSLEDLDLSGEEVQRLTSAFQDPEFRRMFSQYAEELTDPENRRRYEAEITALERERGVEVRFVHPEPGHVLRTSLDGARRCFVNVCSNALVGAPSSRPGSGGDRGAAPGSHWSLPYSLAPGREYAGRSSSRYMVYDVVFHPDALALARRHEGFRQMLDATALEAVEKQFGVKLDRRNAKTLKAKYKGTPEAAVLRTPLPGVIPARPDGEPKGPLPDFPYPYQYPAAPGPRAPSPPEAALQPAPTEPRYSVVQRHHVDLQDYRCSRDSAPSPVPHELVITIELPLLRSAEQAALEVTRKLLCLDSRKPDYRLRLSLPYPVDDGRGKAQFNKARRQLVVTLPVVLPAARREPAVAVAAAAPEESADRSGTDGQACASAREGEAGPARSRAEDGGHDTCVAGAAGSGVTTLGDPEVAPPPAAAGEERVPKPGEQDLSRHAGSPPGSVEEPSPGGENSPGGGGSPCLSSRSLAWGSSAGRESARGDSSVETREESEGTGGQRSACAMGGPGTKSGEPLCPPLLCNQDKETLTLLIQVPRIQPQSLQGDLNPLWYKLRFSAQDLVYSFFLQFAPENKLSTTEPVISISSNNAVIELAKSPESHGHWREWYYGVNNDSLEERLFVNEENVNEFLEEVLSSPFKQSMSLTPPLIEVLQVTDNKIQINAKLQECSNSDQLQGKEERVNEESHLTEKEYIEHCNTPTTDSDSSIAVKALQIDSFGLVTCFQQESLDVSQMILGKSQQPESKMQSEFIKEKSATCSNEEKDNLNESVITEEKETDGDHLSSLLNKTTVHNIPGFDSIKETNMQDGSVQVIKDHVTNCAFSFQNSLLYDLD

log2 fold change, inactive:
EXOC8 (UniProt Q8IYI6) -0.013
DNAAF2 (UniProt Q9NVR5) 0.051
ELOVL5 isoform 2 (UniProt Q9NYP7) 0.063
CTSV (UniProt O60911) 0.013
DOLPP1 (UniProt Q86YN1) 0.055
DHRS3 (UniProt O75911) -0.041
EXOC1 (UniProt Q9NV70) -0.035
DCTN1 isoform 4 (UniProt Q14203) 0.061
DPH5 isoform 5 (UniProt Q9H2P9) -0.045
ECPAS (UniProt Q5VYK3) -0.025
